Assay results reported in publication PMC7862700, “An all-to-all approach to the identification of sequence-specific readers for epigenetic DNA modifications on cytosine”.

Assays:
Assay in all cases: DAPPL (digital affinity profiling via proximity ligation, sequencing); 10 mM Tris-HCl pH 7.5, 50 mM NaCl, 1 mM DTT, 4% glycerol, room temperature, 30 min; GST-TFs on glutathione beads, 16-mer random dsDNA library, 0.1% formaldehyde crosslink after washing; high values mean tight binding
FEV = molecular target: T1, FEV (Homo sapiens, UniProt Q99581 1-238); conditions: protein: recombinant; tags: N-terminal GST; dsDNA, one strand shown
T1 sequence: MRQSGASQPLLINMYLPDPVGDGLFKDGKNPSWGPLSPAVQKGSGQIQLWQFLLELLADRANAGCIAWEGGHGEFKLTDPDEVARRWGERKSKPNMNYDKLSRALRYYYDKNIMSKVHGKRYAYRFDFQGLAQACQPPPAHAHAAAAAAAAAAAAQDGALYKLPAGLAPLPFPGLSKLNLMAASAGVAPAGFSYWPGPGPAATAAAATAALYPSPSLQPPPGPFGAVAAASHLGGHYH
Outline: (§1)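 A tag-only sample was pooled with DNA-barcoded human transcription factors that had been expressed in yeast as GST fusions and captured on glutathione beads. The pools were incubated for 30 min at room temperature with 200 nmole of a random double-stranded 16-mer DNA library in Tris/NaCl/DTT/glycerol buffer, then washed, crosslinked with 0.1% formaldehyde, proximity-ligated (BsaI/T4 ligase, 1 h, 37 °C), PCR-amplified and sequenced on an Illumina NextSeq500. Binding signal is each hexamer's read frequency for a factor divided by its frequency for the tag-only sample.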

ETV5 = ETV5 (Homo sapiens, UniProt P41161 1-510); conditions: protein: recombinant; tags: N-terminal GST; dsDNA, one strand shown
ETV5, sequence (P41161 whole entry): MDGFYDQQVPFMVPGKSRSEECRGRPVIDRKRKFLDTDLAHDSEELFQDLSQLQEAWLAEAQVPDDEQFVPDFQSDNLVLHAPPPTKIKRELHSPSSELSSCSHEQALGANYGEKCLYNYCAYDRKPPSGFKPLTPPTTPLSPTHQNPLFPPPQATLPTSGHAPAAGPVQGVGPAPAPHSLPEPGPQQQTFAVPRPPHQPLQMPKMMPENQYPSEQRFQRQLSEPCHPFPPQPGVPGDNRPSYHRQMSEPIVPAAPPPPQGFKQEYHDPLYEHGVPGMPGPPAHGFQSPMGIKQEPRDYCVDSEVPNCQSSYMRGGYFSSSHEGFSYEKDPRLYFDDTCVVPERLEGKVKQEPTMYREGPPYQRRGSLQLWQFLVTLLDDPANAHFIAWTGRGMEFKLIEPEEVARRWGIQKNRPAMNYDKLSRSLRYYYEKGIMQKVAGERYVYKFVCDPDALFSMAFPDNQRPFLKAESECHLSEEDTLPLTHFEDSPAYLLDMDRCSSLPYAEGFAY
Outline: as §1

HSF1 = HSF1 (Homo sapiens, UniProt Q00613 1-529); conditions: protein: recombinant; tags: N-terminal GST; chain copies: 3; dsDNA, one strand shown
HSF1, sequence (Q00613 whole entry): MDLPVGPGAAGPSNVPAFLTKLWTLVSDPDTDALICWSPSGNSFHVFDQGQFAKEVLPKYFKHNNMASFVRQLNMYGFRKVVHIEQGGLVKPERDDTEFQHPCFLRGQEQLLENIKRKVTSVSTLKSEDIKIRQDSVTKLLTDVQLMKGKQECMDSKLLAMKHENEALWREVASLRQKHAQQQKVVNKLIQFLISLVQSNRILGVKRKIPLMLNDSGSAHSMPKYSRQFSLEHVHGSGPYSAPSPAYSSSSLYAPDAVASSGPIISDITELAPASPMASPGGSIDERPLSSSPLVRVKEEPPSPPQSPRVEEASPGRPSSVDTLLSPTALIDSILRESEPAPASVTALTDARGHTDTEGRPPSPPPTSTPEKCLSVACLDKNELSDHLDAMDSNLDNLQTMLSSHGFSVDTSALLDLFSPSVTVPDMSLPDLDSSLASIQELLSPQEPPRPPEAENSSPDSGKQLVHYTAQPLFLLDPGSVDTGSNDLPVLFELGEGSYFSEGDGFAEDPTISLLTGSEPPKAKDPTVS
Outline: as §1

SPIC = molecular target: T2, SPIC (Homo sapiens, UniProt Q8N5J4 1-248); conditions: protein: recombinant; tags: N-terminal GST; dsDNA, one strand shown
T2 sequence: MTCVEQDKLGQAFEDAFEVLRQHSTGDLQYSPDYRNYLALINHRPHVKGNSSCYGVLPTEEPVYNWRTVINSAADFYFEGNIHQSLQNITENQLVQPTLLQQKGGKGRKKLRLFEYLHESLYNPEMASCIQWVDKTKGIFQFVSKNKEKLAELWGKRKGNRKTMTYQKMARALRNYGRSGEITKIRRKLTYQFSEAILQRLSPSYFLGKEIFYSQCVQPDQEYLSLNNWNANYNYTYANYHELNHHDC
Outline: as §1

ELF4 = ELF4 (Homo sapiens, UniProt Q99607 1-663); conditions: protein: recombinant; tags: N-terminal GST; dsDNA, one strand shown
ELF4, sequence (Q99607 whole entry): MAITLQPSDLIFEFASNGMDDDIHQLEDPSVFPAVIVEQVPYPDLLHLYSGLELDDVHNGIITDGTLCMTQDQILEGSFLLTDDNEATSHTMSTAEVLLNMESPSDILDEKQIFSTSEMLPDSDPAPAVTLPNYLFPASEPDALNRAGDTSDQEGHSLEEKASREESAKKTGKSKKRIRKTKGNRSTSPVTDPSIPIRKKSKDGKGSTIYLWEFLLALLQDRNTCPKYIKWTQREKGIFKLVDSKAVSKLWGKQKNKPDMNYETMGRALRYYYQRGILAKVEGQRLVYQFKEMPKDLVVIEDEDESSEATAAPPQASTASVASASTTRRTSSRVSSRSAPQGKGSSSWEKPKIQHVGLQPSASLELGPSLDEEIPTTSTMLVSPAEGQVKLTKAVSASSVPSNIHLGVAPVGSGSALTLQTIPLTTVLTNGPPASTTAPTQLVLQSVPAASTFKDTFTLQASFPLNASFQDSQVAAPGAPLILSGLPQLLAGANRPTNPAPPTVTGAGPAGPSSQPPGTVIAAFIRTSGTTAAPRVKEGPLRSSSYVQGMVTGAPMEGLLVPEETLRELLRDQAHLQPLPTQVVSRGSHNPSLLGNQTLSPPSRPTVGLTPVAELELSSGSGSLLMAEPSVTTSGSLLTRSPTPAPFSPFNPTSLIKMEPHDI
Outline: as §1

ELK4 = molecular target: T3, ELK4 (Homo sapiens, UniProt P28324-2 1-405); conditions: protein: recombinant; tags: N-terminal GST; dsDNA, one strand shown
T3 sequence: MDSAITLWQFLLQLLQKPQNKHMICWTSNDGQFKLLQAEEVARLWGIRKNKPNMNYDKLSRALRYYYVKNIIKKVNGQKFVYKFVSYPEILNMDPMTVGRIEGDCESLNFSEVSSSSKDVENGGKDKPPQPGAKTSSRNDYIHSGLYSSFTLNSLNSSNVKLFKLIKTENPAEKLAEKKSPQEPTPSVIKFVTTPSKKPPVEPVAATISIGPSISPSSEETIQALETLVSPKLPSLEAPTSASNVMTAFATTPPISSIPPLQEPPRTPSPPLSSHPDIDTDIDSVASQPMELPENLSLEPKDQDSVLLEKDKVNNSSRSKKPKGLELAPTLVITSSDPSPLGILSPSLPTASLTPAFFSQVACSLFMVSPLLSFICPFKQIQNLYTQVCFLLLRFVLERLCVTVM
Outline: as §1

ETV2 = molecular target: T4, ETV2 (Homo sapiens, UniProt O00321 1-342); conditions: protein: recombinant; tags: N-terminal GST; dsDNA, one strand shown
T4 sequence: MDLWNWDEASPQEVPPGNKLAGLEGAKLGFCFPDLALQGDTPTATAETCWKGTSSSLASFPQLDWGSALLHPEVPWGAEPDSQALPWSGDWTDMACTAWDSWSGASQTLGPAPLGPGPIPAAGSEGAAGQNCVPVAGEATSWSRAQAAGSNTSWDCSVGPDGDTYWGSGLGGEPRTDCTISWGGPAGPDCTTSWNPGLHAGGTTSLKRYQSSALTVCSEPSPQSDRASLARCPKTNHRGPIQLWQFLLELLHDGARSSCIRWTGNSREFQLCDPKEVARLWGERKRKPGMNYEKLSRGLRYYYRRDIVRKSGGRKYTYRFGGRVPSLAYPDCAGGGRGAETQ
Outline: as §1

ELF3 = molecular target: T5, ELF3 (Homo sapiens, UniProt P78545 1-371); conditions: protein: recombinant; tags: N-terminal GST; dsDNA, one strand shown
T5 sequence: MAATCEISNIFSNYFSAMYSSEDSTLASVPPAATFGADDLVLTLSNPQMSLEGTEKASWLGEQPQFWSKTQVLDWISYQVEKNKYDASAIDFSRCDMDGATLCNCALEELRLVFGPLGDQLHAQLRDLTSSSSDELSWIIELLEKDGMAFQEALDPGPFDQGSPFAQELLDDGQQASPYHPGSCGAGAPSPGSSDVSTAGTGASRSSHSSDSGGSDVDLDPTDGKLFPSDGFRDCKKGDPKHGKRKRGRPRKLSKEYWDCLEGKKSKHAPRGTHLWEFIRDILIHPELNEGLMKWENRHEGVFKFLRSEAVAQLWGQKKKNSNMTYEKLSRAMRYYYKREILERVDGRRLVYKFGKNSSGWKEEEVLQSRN
Outline: as §1

CRX = CRX (Homo sapiens, UniProt O43186 1-299); conditions: protein: recombinant; tags: N-terminal GST; dsDNA, one strand shown
CRX, sequence (O43186 whole entry): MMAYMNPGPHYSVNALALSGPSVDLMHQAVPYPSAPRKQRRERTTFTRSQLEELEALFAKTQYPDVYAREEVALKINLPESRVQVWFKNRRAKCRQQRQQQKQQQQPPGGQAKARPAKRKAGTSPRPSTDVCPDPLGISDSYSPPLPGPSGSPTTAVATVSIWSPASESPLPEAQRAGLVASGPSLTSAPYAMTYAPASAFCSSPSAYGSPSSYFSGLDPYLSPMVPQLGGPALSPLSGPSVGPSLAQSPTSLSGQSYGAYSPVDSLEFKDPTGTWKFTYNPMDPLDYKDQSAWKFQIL
Outline: as §1

ETV1 = ETV1 (Homo sapiens, UniProt P50549 1-477); conditions: protein: recombinant; tags: N-terminal GST; dsDNA, one strand shown
ETV1, sequence (P50549 whole entry): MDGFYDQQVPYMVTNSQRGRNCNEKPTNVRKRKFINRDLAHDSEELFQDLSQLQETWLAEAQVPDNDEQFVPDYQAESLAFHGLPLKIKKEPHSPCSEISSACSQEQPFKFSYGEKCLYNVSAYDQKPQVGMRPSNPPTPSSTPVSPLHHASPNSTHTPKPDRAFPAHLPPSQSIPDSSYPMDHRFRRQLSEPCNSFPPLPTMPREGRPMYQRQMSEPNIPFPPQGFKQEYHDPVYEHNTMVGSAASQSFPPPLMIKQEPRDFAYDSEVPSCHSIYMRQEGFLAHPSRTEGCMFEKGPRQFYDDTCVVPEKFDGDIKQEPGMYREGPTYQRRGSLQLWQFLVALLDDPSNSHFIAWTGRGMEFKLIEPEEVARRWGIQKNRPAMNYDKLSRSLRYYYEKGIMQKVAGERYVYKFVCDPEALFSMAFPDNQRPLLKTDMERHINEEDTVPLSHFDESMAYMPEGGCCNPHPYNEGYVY
Outline: as §1

GCCTTT
binding signal (FEV): 1.41 fold enrichment (6-mer frequency, TF over GST control)
binding signal (ETV5): 1.25 fold enrichment (6-mer frequency, TF over GST control)
binding signal (HSF1): 1.24 fold enrichment (6-mer frequency, TF over GST control)
binding signal (SPIC): 1.56 fold enrichment (6-mer frequency, TF over GST control)
binding signal (ELF4): 1.36 fold enrichment (6-mer frequency, TF over GST control)
binding signal (ELK4): 1.32 fold enrichment (6-mer frequency, TF over GST control)
binding signal (ETV2): 1.53 fold enrichment (6-mer frequency, TF over GST control)
binding signal (ELF3): 1.38 fold enrichment (6-mer frequency, TF over GST control)
binding signal (CRX): 1.3 fold enrichment (6-mer frequency, TF over GST control)
binding signal (ETV1): 1.34 fold enrichment (6-mer frequency, TF over GST control)

TTATAG
binding signal (FEV): 1.17 fold enrichment (6-mer frequency, TF over GST control)
binding signal (ETV5): 1.29 fold enrichment (6-mer frequency, TF over GST control)
binding signal (HSF1): 1.8 fold enrichment (6-mer frequency, TF over GST control)
binding signal (SPIC): 1.38 fold enrichment (6-mer frequency, TF over GST control)
binding signal (ELF4): 1.13 fold enrichment (6-mer frequency, TF over GST control)
binding signal (ELK4): 1.24 fold enrichment (6-mer frequency, TF over GST control)
binding signal (ETV2): 1.07 fold enrichment (6-mer frequency, TF over GST control)
binding signal (ELF3): 1.27 fold enrichment (6-mer frequency, TF over GST control)
binding signal (CRX): 2.46 fold enrichment (6-mer frequency, TF over GST control)
binding signal (ETV1): 1.18 fold enrichment (6-mer frequency, TF over GST control)

CCTTCG
binding signal (FEV): 1.38 fold enrichment (6-mer frequency, TF over GST control)
binding signal (ETV5): 1.3 fold enrichment (6-mer frequency, TF over GST control)
binding signal (HSF1): 1.88 fold enrichment (6-mer frequency, TF over GST control)
binding signal (SPIC): 1.31 fold enrichment (6-mer frequency, TF over GST control)
binding signal (ELF4): 1.39 fold enrichment (6-mer frequency, TF over GST control)
binding signal (ELK4): 1.34 fold enrichment (6-mer frequency, TF over GST control)
binding signal (ETV2): 1.39 fold enrichment (6-mer frequency, TF over GST control)
binding signal (ELF3): 1.28 fold enrichment (6-mer frequency, TF over GST control)
binding signal (CRX): 1.28 fold enrichment (6-mer frequency, TF over GST control)
binding signal (ETV1): 1.5 fold enrichment (6-mer frequency, TF over GST control)

TGGAAT
binding signal (FEV): 1.21 fold enrichment (6-mer frequency, TF over GST control)
binding signal (ETV5): 1.22 fold enrichment (6-mer frequency, TF over GST control)
binding signal (HSF1): 2.63 fold enrichment (6-mer frequency, TF over GST control)
binding signal (SPIC): 1.22 fold enrichment (6-mer frequency, TF over GST control)
binding signal (ELF4): 1.14 fold enrichment (6-mer frequency, TF over GST control)
binding signal (ELK4): 1.21 fold enrichment (6-mer frequency, TF over GST control)
binding signal (ETV2): 1.47 fold enrichment (6-mer frequency, TF over GST control)
binding signal (ELF3): 1.21 fold enrichment (6-mer frequency, TF over GST control)
binding signal (CRX): 1.77 fold enrichment (6-mer frequency, TF over GST control)
binding signal (ETV1): 1.24 fold enrichment (6-mer frequency, TF over GST control)

GACATT
binding signal (FEV): 1.13 fold enrichment (6-mer frequency, TF over GST control)
binding signal (ETV5): 1.17 fold enrichment (6-mer frequency, TF over GST control)
binding signal (HSF1): 1.09 fold enrichment (6-mer frequency, TF over GST control)
binding signal (SPIC): 1.12 fold enrichment (6-mer frequency, TF over GST control)
binding signal (ELF4): 1.14 fold enrichment (6-mer frequency, TF over GST control)
binding signal (ELK4): 1.1 fold enrichment (6-mer frequency, TF over GST control)
binding signal (ETV2): 1.13 fold enrichment (6-mer frequency, TF over GST control)
binding signal (ELF3): 1.16 fold enrichment (6-mer frequency, TF over GST control)
binding signal (CRX): 1.01 fold enrichment (6-mer frequency, TF over GST control)
binding signal (ETV1): 1.26 fold enrichment (6-mer frequency, TF over GST control)

TACGGC
binding signal (FEV): 1.15 fold enrichment (6-mer frequency, TF over GST control)
binding signal (ETV5): 1.15 fold enrichment (6-mer frequency, TF over GST control)
binding signal (HSF1): 1.02 fold enrichment (6-mer frequency, TF over GST control)
binding signal (SPIC): 1.05 fold enrichment (6-mer frequency, TF over GST control)
binding signal (ELF4): 1.28 fold enrichment (6-mer frequency, TF over GST control)
binding signal (ELK4): 1.19 fold enrichment (6-mer frequency, TF over GST control)
binding signal (ETV2): 1.12 fold enrichment (6-mer frequency, TF over GST control)
binding signal (ELF3): 1.14 fold enrichment (6-mer frequency, TF over GST control)
binding signal (CRX): 1.2 fold enrichment (6-mer frequency, TF over GST control)
binding signal (ETV1): 1.14 fold enrichment (6-mer frequency, TF over GST control)

TTCTAA
binding signal (FEV): 1.18 fold enrichment (6-mer frequency, TF over GST control)
binding signal (ETV5): 1.22 fold enrichment (6-mer frequency, TF over GST control)
binding signal (HSF1): 1.83 fold enrichment (6-mer frequency, TF over GST control)
binding signal (SPIC): 1.13 fold enrichment (6-mer frequency, TF over GST control)
binding signal (ELF4): 1.23 fold enrichment (6-mer frequency, TF over GST control)
binding signal (ELK4): 1.22 fold enrichment (6-mer frequency, TF over GST control)
binding signal (ETV2): 1.26 fold enrichment (6-mer frequency, TF over GST control)
binding signal (ELF3): 1.04 fold enrichment (6-mer frequency, TF over GST control)
binding signal (CRX): 1.84 fold enrichment (6-mer frequency, TF over GST control)
binding signal (ETV1): 1.21 fold enrichment (6-mer frequency, TF over GST control)
